# A number with no mark means an inactive call.
# System: Caenorhabditis elegans L1 (N2)
# Assay: survival and reproduction score of C. elegans L1 (0: 0-10 living worms, 1: 11-20, 2: 21-50, 3: >50, 4: overgrown) (score 0-4); higher = more worms, less nematicidal, active = 1 or less; extreme values may be limits of the assay
# Conditions: 60 µM; 6 days; temperature: 20 °C
# How it was run: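 Compound was pinned to a final 60 µM (0.6% v/v DMSO) into 96-well wells, each holding about 20 synchronized C. elegans N2 L1s and E. coli HB101 in liquid NGM. After 6 days of shaking at 200 rpm and 20 °C in sealed plates, the worms in each well were examined. The ordinal readout of survival and reproduction, based on living worms per well, was assessed under a dissection microscope. On this scale 0 meant 0–10 worms and 4 meant overgrown, starved wells, and two biological replicates were averaged.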
row,SMILES,survival and reproduction score
1,Clc1ccccc1-c1noc(-c2cccnc2)n1,4
2,O=C(c1ccccc1-c1nc(-c2ccccc2Cl)no1)N1CCCC1,4
3,CCOc1ccc(NC(=O)CSc2nnc(-c3ccncc3)o2)cc1,4
4,O=C(CSc1nnc(-c2cccc(Br)c2)o1)Nc1ccccn1,4
5,c1ccc(COc2cccc(-c3nc(-c4cccnc4)no3)c2)cc1,2.5
6,O=C(CSc1nnc(-c2ccccc2)o1)NC1CC2CCC1C2 (centres undefined),4
7,O=C(c1ccccc1-c1nc(-c2ccccc2)no1)N1CCCCC1,4
8,COc1ccc(Cl)cc1-c1noc(COc2ccccc2)n1,4
9,Cc1ccccc1-c1nc(-c2ccc3c(c2)OCO3)no1,2.5
10,Cc1ccc(NC(=O)CSc2nnc(-c3ccco3)o2)cc1Cl,4
11,Brc1ccccc1-c1nc(-c2ccncc2)no1,0 (active)
12,Cc1ccc(-c2noc(COc3cc(C)ccc3C)n2)cc1,4
13,Cc1ccc(-c2noc(COc3ccccc3C)n2)cc1,4
14,Clc1cc(Br)ccc1OCc1nc(-c2ccccn2)no1,4
15,Cc1ccccc1-c1noc(CSc2nc3ccccc3[nH]2)n1,4
16,c1coc(-c2nnc(-c3ccco3)o2)c1,4
17,COc1ccc(-c2nnc(SCC(=O)Nc3ccc(Br)cc3C)o2)cc1,4
18,O=C(CSc1nnc(-c2ccco2)o1)Nc1ccccc1F,4
19,COc1ccc(-c2noc(-c3ccccc3C(=O)Nc3cccc(C)c3C)n2)cc1,4
